Experimental findings from PubChem BioAssay (NCI) are described below.

Each structure is given as a SMILES string. Compounds without any hit were thinned out: in the full panel of roughly 79,000, 15% have a hit. Values without a mark were called inactive. Calls of active or inactive are those of the source. Rule as the data show it: active = growth inhibition above about 70%; inactive = the rest.

A short description of experiment [1]: NCI Yeast Anticancer Drug Screen. Data for the rad50 strain (AID 155).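 Also: 0% = growth of vehicle-only cultures of the same strain.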 The note with it: S. cerevisiae rad50 strain growth inhibition, hits give high values. Summed up:
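Compounds were tested on a yeast strain with an engineered DNA damage repair alteration; the reported value is growth inhibition normalised to vehicle treatment.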

Experiment [2] in a line: NCI Yeast Anticancer Drug Screen. Data for the mec2-1 strain (AID 157). The note with it: S. cerevisiae mec2-1 strain, hits give high values. The essentials:
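Mutant yeast (mec2-1) grown with compound; growth inhibition relative to vehicle control reported.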

Experiment [3] is described as follows: NCI Yeast Anticancer Drug Screen. Data for the sgs1 mgt1 strain (AID 161).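 Also: 0% = growth of cultures given vehicle only.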 The conditions noted are these: S. cerevisiae sgs1 mgt1 strain, hits give high values. Summed up: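 Yeast cells carrying a defined DNA-repair defect were exposed to test compounds. Growth inhibition was measured relative to vehicle-treated controls.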
A short description of experiment [4]: NCI Yeast Anticancer Drug Screen. Data for the cln2 rad14 strain (AID 165).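 Also: 0% = growth equal to vehicle treated cultures.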 The conditions noted are these: S. cerevisiae cln2 rad14 strain, hits give high values. Summed up: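 Readout is yeast growth inhibition versus vehicle-treated controls, using a strain with cln2 and rad14 alterations exposed to compound.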
A short description of experiment [5]: NCI Yeast Anticancer Drug Screen. Data for the bub3 strain (AID 167). The note with it: S. cerevisiae bub3 mutant strain, hits give high values. Summed up: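 Growth of a checkpoint-deficient yeast mutant is measured after compound exposure. Values represent inhibition relative to vehicle.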
Experiment [6] in a line: NCI Yeast Anticancer Drug Screen. Data for the mlh1 rad18 strain (AID 175). The conditions noted are these: S. cerevisiae mlh1 rad18 strain growth inhibition, hits give high values. The essentials:
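Genetically defined yeast (DNA repair-deficient) exposed to compounds; growth inhibition determined relative to vehicle.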

Setting [7] is: at 5.0 µM (retest, dose inferred, filed as 0.5).
[8] abbreviates: at 50.0 µM (retest, dose inferred, filed as 5.0).

Turning to `O=c1cccccc1[O-].O=c1cccccc1[O-].O=c1cccccc1[O-].[Ce+3]`, the growth inhibition is 31% in experiment [1] (setting [7]); 31% in experiment [1] (setting [8]); 90% (active) in experiment [1] (at 50.0 µM); 20% in experiment [2] (setting [7]); 20% in experiment [2] (setting [8]); 92% (active) in experiment [2] (at 50.0 µM). The growth inhibition is 13% in experiment [3] (setting [7]); 13% in experiment [3] (setting [8]); 85% (active) in experiment [3] (at 50.0 µM); 16% in experiment [4] (setting [7]); 16% in experiment [4] (setting [8]); 90.4% (active) in experiment [4] (at 50.0 µM). The growth inhibition in experiment [5] (setting [7]) was 10%; in experiment [5] (setting [8]) it was 10%; in experiment [5] (at 50.0 µM), 91.2% (active); in experiment [6] (setting [7]) it was 26%; in experiment [6] (setting [8]), 26%; in experiment [6] (at 50.0 µM), 88.5% (active).

With `Cc1ccc(NC(=S)SCc2ccco2)cc1Cl`, the growth inhibition in experiment [1] (setting [7]) is 22%; in experiment [1] (setting [8]) it was 99% (active); in experiment [1] (at 50.0 µM) it was 99.5% (active); in experiment [2] (setting [7]), 5%; in experiment [2] (setting [8]), 99% (active); in experiment [2] (at 50.0 µM), 99.8% (active). Further, the growth inhibition in experiment [3] (setting [7]) was 12%; in experiment [3] (setting [8]) it was 99% (active); in experiment [3] (at 50.0 µM), 99.7% (active); in experiment [4] (setting [7]), -3%; in experiment [4] (setting [8]), 99% (active); in experiment [4] (at 50.0 µM), 99.5% (active). Besides, the growth inhibition was -3% in experiment [5] (setting [7]); 99% (active) in experiment [5] (setting [8]); 99.7% (active) in experiment [5] (at 50.0 µM); 20% in experiment [6] (setting [7]); 99% (active) in experiment [6] (setting [8]); 99.6% (active) in experiment [6] (at 50.0 µM).

Turning to `CCCCCCCCCCCCCCCCN[Si](NCCCCCCCCCCCCCCCC)(NCCCCCCCCCCCCCCCC)NCCCCCCCCCCCCCCCC`, the growth inhibition in experiment [1] (setting [7]) was 97% (active); in experiment [1] (setting [8]), 96% (active); in experiment [1] (at 50.0 µM), 85.5% (active); in experiment [2] (setting [7]) it was 99% (active); in experiment [2] (setting [8]), 96% (active); in experiment [2] (at 50.0 µM) it was 83.4% (active). Also, the growth inhibition was 99% (active) in experiment [3] (setting [7]); 96% (active) in experiment [3] (setting [8]); 88.2% (active) in experiment [3] (at 50.0 µM); 98% (active) in experiment [4] (setting [7]); 95% (active) in experiment [4] (setting [8]); 85.5% (active) in experiment [4] (at 50.0 µM). The growth inhibition in experiment [5] (setting [7]) is 99% (active); in experiment [5] (setting [8]), 97% (active); in experiment [5] (at 50.0 µM), 86% (active); in experiment [6] (setting [7]) it was 97% (active); in experiment [6] (setting [8]), 95% (active); in experiment [6] (at 50.0 µM), 83.9% (active).

As for `CCCCCCCCCCCC[N+]1(C)CCCC1c1cccnc1` (stereo not drawn), the growth inhibition in experiment [1] (setting [7]) was 19%; in experiment [1] (setting [8]) it was 97% (active); in experiment [1] (at 50.0 µM), 50.5%; in experiment [2] (setting [7]) it was 13%; in experiment [2] (setting [8]) it was 98% (active); in experiment [2] (at 50.0 µM) it was 97.5% (active). Also, the growth inhibition was 4% in experiment [3] (setting [7]); 98% (active) in experiment [3] (setting [8]); 51.9% in experiment [3] (at 50.0 µM); 5% in experiment [4] (setting [7]); 98% (active) in experiment [4] (setting [8]); 94.3% (active) in experiment [4] (at 50.0 µM). The growth inhibition in experiment [5] (setting [7]) was 27%; in experiment [5] (setting [8]) it was 92% (active); in experiment [5] (at 50.0 µM), 97.5% (active); in experiment [6] (setting [7]) it was 19%; in experiment [6] (setting [8]), 97% (active); in experiment [6] (at 50.0 µM), 96.9% (active).

Consider `CCN(CC)C(=S)Nc1ccc(Cl)cc1`, for which the growth inhibition was -144% in experiment [1] (setting [7]); 67% in experiment [1] (setting [8]); 98.5% (active) in experiment [1] (at 50.0 µM); -50% in experiment [2] (setting [7]); 49% in experiment [2] (setting [8]); 97.7% (active) in experiment [2] (at 50.0 µM). For the same compound, the growth inhibition in experiment [3] (setting [7]) was -62%; in experiment [3] (setting [8]), 63%; in experiment [3] (at 50.0 µM) it was 97.1% (active); in experiment [4] (setting [7]), -85%; in experiment [4] (setting [8]), 40%; in experiment [4] (at 50.0 µM), 98.5% (active). Besides, the growth inhibition was -65% in experiment [5] (setting [7]); 45% in experiment [5] (setting [8]); 95.2% (active) in experiment [5] (at 50.0 µM); -122% in experiment [6] (setting [7]); 74% (active) in experiment [6] (setting [8]); 97.4% (active) in experiment [6] (at 50.0 µM).

Turning to `Clc1ccc(CSCCc2ccncc2)cc1Cl`, the growth inhibition was -5% in experiment [1] (setting [7]); 98% (active) in experiment [1] (setting [8]); 98.7% (active) in experiment [1] (at 50.0 µM); 0% in experiment [2] (setting [7]); 96% (active) in experiment [2] (setting [8]); 99% (active) in experiment [2] (at 50.0 µM). In addition, the growth inhibition in experiment [3] (setting [7]) is 5%; in experiment [3] (setting [8]), 97% (active); in experiment [3] (at 50.0 µM), 97.5% (active); in experiment [4] (setting [7]), -19%; in experiment [4] (setting [8]) it was 95% (active); in experiment [4] (at 50.0 µM), 97.6% (active). Further, the growth inhibition in experiment [5] (setting [7]) is 5%; in experiment [5] (setting [8]), 98% (active); in experiment [5] (at 50.0 µM) it was 98.2% (active); in experiment [6] (setting [7]), 4%; in experiment [6] (setting [8]) it was 97% (active); in experiment [6] (at 50.0 µM) it was 98.8% (active).
